The panel holds about 83,000 compounds, 20% with a hit somewhere; the sample as a whole holds those more often.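 Activity criterion: percent growth below 10, measured after cells in 96-well plates were exposed to a single compound concentration for 48 hours.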 Calls of active or inactive are those of the source.
Test system: HL-60(TB) leukemia
Assay: NCI-60 one-dose screen, 48 h (100 = growth as untreated, 0 = no growth, -100 = all killed)
Details: 10 µM unless noted

Compound	growth
C=C1C(=O)C2CCC1C2 (configuration not stated)	95.9% (inactive)
ClC(Cl)c1nc(-c2ccccc2)nc2cc(-c3ccccc3)nn12	94.9% (inactive)
O=C(O)c1cn(C2CC2)c2cc(N3CCN(C(=O)C[n+]4ccccc4)CC3)c(F)cc2c1=O	112% (inactive)
Cc1sc2nc(CSc3nnc(-c4ccco4)o3)[nH]c(=O)c2c1C	68.6% (inactive)
Cc1ccc2nc(-c3ccc(C(=O)N/N=C/c4ccc([N+](=O)[O-])cc4)cc3)[nH]c2c1	103% (inactive)
Oc1ccc2ccccc2c1CN1CCOCC1	105% (inactive)
O=c1oc2cc(OS(=O)(=O)c3ccccc3)ccc2c2c1CCCCC2	18.6% (inactive)
Cc1ccc2c(c1)=C/C(=C\c1cc(-c3ccccc3)oc1O)C(=O)N=2	98% (inactive)
COc1cc2c(cc1OCCCCCN1CCN(c3ncnc4ccccc34)CC1)N=CC1CCCN1C2=O (configuration not stated)	-25.8% (active)
COC(=O)[C@]12CC[C@@H](C)[C@H](C)[C@@H]1C1=CC[C@@H]3[C@@]4(C)C(C=O)=C[C@@](C)(COS(C)(=O)=O)C4=CC[C@@]3(C)[C@]1(C)CC2	-34.8% (active)
COc1cc2c(cc1O)C(=O)CCCC2	90.3% (inactive)
C=C(C)[C@@H]1CC[C@]2(c3nnc(-c4ccncc4)o3)CC[C@]3(C)[C@H](CC[C@@H]4[C@@]5(C)CCC(=O)NC(C)(C)[C@@H]5CC[C@]43C)[C@@H]12	115% (inactive)
N[C@@H]1CCC[C@H]1NCCCCN1C(=O)c2cccc3cc([N+](=O)[O-])cc(c23)C1=O	30.5% (inactive)
O=C(COc1cccc(/C=C2\COc3ccccc3C2=O)c1)c1ccccc1	40.3% (inactive)
Nc1nc2ccc(-c3nc4ccc5[nH]ncc5c4c4c3CCC4)cc2s1	30.2% (inactive)
O=C(NCc1ccco1)Nc1cccc2c(NC(=O)NCc3ccco3)cccc12	66.5% [100 µM] (inactive)
N[C@@H](CO)C(=O)O	106% (inactive)
c1ccc(CNc2ncnc3scc(-c4cccs4)c23)nc1	58.2% (inactive)
COc1ccc(-c2cc(C(=O)Nc3ccc(Br)cc3)nc3[nH]c(=O)sc23)cc1	25.5% (inactive)

Compound	growth
Cc1ccccc1CNc1ncnc2[nH]ncc12	49.2% (inactive)
O=S(=O)(Nc1cc(Sc2cccc3cccnc23)c(O)c2ccccc12)c1ccccc1	-21% (active)
COc1nc(OC)nc(-c2cc(-c3cc(OC)c(OC)c(OC)c3)no2)n1	95.2% (inactive)
COc1cc2c(c(OC)c1OC)-c1ccc(SC)c(=O)cc1[C@@H](NC1OC(CO)C(O)C(O)C1O)CC2 (some centres not stated)	-38.6% (active)
O=[N+]([O-])c1ccc(/C(=C/c2ccccc2)[n+]2ccccc2)cc1	110% (inactive)
COc1ccc(/C=N/C2=C(C#N)C(c3ccccc3)c3c(ccc4ccccc34)O2)cc1 (configuration not stated)	-18.1% (active)
COC(=O)[C@]12CC[C@@H](C)[C@H](C)[C@@H]1C1=CC[C@@H]3[C@@]4(C)C[C@@H](O)[C@H](O)[C@@](C)(CO)C4=CC[C@@]3(C)[C@]1(C)CC2	-28% (active)
Cn1cc(-c2csc(-c3cn(CCN)c4ccc(Br)cc34)n2)c2cccnc21	41% (inactive)
Cc1cc(C)nc(NS(=O)(=O)c2ccc(Nc3ccc4c5c(n(CCCN(C)C)c(=O)c4c3)-c3ccccc3C5=O)cc2)n1	70.6% (inactive)
CC(=O)C1C(=O)C(=O)N(c2ccc(Cl)c(Cl)c2)C1=O (configuration not stated)	98.6% (inactive)
C1=C(c2ccccc2)c2ccccc2C1	95.1% (inactive)
C/C=C/C/C=C/[C@H](C)C[C@H](O)[C@@H]1C[C@@H]2O[C@H]2/C=C/[C@@H]2OC(C)(C)O[C@H]2/C=C/C[C@H](C)CC(=O)O1	31.2% (inactive)
COc1cccc(CCNc2ncnc3c2ncn3Cc2nnc3c4ccccc4c(Cl)nn23)c1	57.5% (inactive)
NNc1nc(-c2cccnc2)nc2c1sc(=S)n2-c1ccccc1	77.1% (inactive)
COc1cc(/C=C2\CCC/C(=C\c3cc(CN4CCCC4)c(O)c(OC)c3)C2=O)cc(CN2CCCC2)c1O	5.18% (active)
CNC(=O)c1cn(C2CC2)c2cc(N3CCN(C(=O)c4cc(OC)c(OC)c(OC)c4)CC3)c(F)cc2c1=O	101% (inactive)
C=C(C)CCCC(C)CC#N (configuration not stated)	108% (inactive)
O=C1C(N2CCOCC2)=Cc2cccc3cccc1c23	-26% (active)
